Measured values: PMC7862700, “An all-to-all approach to the identification of sequence-specific readers for epigenetic DNA modifications on cytosine”

Experiments:
Test in all cases: DAPPL (digital affinity profiling via proximity ligation, sequencing); 10 mM Tris-HCl pH 7.5, 50 mM NaCl, 1 mM DTT, 4% glycerol, room temperature, 30 min; GST-TFs on glutathione beads, 16-mer random dsDNA library, 0.1% formaldehyde crosslink after washing; high values mean tight binding
Conditions in all cases: protein: recombinant; tags: N-terminal GST; dsDNA, one strand shown
[1] = target: T1, FLI1 (Homo sapiens, UniProt Q01543 1-452)
T1 sequence: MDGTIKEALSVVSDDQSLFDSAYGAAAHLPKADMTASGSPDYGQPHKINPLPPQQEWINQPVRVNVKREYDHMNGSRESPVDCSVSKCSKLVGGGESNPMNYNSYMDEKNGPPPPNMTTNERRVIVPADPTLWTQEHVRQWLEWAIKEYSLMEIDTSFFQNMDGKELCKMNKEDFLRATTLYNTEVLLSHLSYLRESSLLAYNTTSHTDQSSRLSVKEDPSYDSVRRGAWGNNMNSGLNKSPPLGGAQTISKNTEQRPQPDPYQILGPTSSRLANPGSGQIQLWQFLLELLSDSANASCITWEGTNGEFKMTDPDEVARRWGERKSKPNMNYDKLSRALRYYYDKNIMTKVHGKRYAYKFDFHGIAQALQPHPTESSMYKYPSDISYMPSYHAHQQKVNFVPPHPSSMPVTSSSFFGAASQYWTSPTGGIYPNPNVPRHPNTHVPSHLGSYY
How it was run: (§1)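 Binding signal is given per hexamer as its read frequency for a factor divided by its frequency in the tag-only sample. GST-fused human transcription factors were expressed in yeast, captured on glutathione beads, barcoded with DNA and pooled with that sample, then incubated with 200 nmole of a 16-mer random double-stranded DNA library in Tris/NaCl/DTT/glycerol buffer for 30 min at room temperature. The pools were then washed, crosslinked, proximity-ligated, amplified by PCR and sequenced on an Illumina NextSeq500.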

[2] = target: T2, ELK1 (Homo sapiens, UniProt P19419 1-428)
T2 sequence: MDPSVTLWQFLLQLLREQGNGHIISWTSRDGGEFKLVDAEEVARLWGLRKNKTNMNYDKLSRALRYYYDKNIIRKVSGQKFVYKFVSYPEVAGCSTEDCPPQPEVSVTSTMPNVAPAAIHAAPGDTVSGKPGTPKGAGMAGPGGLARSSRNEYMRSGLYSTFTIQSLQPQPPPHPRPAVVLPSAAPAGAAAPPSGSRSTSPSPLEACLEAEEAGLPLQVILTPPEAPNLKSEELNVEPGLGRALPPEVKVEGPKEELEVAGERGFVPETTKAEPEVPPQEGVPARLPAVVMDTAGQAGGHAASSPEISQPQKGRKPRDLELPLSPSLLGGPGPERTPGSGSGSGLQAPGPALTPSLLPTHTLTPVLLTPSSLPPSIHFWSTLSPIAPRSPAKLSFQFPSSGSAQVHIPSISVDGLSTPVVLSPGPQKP
How it was run: as §1

[3] = target: T3, GABPA (Homo sapiens, UniProt Q06546 1-454)
T3 sequence: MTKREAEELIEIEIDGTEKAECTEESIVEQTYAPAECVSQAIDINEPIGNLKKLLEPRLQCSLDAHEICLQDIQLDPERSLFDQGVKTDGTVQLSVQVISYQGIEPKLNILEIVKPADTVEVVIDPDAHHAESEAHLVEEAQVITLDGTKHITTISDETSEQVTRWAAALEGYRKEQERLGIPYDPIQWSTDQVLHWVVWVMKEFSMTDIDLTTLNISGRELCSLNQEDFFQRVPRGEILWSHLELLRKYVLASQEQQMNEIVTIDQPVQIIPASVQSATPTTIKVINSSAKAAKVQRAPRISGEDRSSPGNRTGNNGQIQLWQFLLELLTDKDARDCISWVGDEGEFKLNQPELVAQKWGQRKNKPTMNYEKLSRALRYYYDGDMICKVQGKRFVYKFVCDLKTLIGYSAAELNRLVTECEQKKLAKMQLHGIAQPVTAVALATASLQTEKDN
How it was run: as §1

[4] = target: T4, ERG (Homo sapiens, UniProt P11308 1-479)
T4 sequence: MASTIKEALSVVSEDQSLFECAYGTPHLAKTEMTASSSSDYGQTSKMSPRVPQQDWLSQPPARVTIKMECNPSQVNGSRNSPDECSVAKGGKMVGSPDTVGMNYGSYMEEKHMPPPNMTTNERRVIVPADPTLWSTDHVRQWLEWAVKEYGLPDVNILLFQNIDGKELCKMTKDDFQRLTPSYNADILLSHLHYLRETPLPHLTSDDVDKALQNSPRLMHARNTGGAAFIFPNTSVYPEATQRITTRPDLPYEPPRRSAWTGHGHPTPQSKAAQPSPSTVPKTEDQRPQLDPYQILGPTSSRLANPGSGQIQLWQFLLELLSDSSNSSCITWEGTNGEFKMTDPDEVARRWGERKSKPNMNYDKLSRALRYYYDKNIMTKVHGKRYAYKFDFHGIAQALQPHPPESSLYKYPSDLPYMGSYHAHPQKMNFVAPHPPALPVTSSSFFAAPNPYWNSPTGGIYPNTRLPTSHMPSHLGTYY
How it was run: as §1

[5] = target: ELF1 (Homo sapiens, UniProt P32519 1-619)
Chain of ELF1 (P32519 whole entry): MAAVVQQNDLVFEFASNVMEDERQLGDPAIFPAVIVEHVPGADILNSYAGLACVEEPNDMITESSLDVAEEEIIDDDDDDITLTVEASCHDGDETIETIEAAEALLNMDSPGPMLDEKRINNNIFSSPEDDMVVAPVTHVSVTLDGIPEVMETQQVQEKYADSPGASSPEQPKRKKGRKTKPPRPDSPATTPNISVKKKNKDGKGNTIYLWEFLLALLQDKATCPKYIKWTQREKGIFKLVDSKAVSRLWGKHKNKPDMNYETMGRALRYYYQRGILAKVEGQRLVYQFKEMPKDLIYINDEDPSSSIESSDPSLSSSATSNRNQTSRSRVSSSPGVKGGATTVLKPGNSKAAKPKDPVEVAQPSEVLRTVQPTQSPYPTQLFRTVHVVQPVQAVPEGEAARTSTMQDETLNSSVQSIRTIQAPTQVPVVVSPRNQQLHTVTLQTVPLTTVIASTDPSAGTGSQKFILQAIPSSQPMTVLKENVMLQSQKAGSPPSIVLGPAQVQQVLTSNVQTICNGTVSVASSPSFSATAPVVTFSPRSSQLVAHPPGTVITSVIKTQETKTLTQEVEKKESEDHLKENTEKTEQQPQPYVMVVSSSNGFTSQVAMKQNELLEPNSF
How it was run: as §1

[6] = target: T5, EHF (Homo sapiens, UniProt Q9NZC4 1-300)
T5 sequence: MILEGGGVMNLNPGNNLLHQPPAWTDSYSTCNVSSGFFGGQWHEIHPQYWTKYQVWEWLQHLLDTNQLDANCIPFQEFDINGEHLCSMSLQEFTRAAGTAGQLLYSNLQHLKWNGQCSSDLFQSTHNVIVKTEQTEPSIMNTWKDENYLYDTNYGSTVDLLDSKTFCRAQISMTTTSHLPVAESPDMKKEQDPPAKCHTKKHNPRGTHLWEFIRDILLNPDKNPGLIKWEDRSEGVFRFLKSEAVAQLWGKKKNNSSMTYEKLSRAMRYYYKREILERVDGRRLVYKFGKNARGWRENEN
How it was run: as §1

[7] = target: SPI1 (Homo sapiens, UniProt P17947 1-270)
How it was run: as §1

[8] = target: SPIB (Homo sapiens, UniProt Q01892 1-262)
Chain of SPIB (Q01892 whole entry): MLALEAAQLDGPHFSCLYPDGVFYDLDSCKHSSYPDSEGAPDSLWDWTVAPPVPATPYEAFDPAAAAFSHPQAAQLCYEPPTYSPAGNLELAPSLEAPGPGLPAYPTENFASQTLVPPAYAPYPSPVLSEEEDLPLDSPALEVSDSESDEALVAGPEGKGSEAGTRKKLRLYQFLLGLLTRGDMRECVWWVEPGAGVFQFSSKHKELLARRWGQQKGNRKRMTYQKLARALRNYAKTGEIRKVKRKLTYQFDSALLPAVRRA
How it was run: as §1

[9] = target: T6, ELK3 (Homo sapiens, UniProt P41970 1-407)
T6 sequence: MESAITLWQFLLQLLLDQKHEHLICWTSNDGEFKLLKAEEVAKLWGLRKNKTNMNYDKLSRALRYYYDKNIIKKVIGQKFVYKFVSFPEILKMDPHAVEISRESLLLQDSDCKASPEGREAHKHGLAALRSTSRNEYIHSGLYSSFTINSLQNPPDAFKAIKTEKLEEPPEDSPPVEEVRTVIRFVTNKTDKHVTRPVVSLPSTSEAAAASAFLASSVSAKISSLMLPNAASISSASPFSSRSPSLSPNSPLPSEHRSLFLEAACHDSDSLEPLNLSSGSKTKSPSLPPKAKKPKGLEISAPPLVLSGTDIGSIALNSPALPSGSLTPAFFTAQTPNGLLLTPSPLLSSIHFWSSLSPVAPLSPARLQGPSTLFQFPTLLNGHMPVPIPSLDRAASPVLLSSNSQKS
How it was run: as §1

[10] = target: T7, FEV (Homo sapiens, UniProt Q99581 1-238)
T7 sequence: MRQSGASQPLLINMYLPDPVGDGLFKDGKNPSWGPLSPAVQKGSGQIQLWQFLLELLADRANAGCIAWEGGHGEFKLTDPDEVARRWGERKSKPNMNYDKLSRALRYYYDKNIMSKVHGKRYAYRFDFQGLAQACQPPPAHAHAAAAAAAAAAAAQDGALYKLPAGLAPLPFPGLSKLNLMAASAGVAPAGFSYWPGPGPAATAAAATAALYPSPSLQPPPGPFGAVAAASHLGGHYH
How it was run: as §1

[11] = target: ETV5 (Homo sapiens, UniProt P41161 1-510)
Chain of ETV5 (P41161 whole entry): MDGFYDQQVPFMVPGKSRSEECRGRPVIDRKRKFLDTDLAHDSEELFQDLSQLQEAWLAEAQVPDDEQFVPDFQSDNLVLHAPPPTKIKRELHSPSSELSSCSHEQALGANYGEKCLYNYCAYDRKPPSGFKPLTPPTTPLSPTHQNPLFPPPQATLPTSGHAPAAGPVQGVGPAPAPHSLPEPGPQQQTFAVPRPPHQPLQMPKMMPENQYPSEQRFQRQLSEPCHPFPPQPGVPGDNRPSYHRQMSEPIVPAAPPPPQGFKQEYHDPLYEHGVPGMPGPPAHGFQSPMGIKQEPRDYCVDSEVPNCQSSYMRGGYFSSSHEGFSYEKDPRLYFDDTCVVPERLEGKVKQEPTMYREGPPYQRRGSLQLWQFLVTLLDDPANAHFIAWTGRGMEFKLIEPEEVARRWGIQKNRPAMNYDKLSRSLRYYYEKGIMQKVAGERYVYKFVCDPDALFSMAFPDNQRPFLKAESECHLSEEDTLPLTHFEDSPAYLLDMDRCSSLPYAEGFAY
How it was run: as §1

[12] = target: T8, SPIC (Homo sapiens, UniProt Q8N5J4 1-248)
T8 sequence: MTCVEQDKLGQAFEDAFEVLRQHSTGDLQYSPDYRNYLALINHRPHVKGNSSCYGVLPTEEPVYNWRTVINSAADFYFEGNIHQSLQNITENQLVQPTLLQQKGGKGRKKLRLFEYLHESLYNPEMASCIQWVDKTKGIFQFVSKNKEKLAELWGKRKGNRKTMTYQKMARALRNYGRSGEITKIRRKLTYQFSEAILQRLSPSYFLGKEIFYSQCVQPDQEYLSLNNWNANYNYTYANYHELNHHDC
How it was run: as §1

[13] = target: ELF4 (Homo sapiens, UniProt Q99607 1-663)
Chain of ELF4 (Q99607 whole entry): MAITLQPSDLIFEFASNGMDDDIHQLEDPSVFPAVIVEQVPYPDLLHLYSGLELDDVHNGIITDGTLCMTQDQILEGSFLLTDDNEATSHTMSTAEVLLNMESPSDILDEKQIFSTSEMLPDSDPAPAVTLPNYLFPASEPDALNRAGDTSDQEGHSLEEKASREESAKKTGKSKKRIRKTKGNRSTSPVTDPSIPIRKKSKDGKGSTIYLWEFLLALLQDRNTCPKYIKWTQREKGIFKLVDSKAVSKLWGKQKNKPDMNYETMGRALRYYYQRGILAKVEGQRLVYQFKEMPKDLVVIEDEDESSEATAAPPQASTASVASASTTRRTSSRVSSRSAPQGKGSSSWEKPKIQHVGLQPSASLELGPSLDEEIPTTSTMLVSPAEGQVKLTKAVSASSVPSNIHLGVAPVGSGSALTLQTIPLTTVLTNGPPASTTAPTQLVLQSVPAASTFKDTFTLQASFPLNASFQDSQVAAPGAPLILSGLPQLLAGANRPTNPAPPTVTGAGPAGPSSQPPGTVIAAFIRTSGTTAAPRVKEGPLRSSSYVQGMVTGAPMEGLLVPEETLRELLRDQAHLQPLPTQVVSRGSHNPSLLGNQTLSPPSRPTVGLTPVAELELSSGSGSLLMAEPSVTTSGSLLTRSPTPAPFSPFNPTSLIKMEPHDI
How it was run: as §1

[14] = target: T9, ELK4 (Homo sapiens, UniProt P28324-2 1-405)
T9 sequence: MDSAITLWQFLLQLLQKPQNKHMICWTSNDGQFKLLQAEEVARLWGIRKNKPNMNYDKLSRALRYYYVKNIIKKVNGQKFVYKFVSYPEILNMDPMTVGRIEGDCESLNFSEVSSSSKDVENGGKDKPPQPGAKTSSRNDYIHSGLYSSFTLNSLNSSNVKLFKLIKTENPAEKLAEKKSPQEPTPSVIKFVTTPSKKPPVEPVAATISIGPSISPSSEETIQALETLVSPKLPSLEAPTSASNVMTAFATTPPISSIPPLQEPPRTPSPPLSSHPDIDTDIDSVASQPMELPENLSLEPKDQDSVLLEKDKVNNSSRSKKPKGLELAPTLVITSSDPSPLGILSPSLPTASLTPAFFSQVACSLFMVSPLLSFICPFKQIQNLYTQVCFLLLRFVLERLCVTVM
How it was run: as §1

[15] = target: T10, ETV2 (Homo sapiens, UniProt O00321 1-342)
T10 sequence: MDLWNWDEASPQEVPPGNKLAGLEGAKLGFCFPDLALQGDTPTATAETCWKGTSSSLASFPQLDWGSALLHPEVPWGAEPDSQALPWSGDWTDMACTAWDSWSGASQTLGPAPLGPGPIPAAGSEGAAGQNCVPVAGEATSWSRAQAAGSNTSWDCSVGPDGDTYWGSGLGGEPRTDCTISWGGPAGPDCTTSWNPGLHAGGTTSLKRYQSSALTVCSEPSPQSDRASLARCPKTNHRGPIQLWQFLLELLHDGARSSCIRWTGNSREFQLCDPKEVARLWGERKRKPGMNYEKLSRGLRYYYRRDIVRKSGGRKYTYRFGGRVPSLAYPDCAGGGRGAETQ
How it was run: as §1

[16] = target: T11, ELF3 (Homo sapiens, UniProt P78545 1-371)
T11 sequence: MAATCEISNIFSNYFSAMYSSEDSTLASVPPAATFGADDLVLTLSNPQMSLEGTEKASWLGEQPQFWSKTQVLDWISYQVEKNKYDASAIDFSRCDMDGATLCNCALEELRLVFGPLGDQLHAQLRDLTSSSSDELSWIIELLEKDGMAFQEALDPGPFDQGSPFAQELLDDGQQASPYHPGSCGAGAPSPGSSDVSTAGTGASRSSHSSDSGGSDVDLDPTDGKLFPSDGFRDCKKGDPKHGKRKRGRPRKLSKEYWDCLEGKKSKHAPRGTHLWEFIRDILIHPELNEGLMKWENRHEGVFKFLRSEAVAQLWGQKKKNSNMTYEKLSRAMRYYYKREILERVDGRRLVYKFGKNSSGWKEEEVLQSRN
How it was run: as §1

[17] = target: ETV1 (Homo sapiens, UniProt P50549 1-477)
Chain of ETV1 (P50549 whole entry): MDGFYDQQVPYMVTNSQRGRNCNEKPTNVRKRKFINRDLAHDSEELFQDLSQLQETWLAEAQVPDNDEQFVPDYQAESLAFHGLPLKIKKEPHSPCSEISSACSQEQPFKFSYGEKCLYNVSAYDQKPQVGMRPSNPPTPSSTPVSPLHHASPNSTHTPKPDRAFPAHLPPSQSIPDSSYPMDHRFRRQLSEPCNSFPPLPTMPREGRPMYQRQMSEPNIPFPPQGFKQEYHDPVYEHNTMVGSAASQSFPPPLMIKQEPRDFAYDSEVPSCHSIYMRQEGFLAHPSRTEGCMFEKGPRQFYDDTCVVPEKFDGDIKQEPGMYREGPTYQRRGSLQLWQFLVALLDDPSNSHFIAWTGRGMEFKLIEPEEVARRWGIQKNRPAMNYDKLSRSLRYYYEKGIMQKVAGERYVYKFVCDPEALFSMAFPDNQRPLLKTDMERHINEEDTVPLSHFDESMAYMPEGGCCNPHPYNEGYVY
How it was run: as §1

Sequence | binding signal [1] | binding signal [2] | binding signal [3] | binding signal [4] | binding signal [5] | binding signal [6] | binding signal [7] | binding signal [8] | binding signal [9] | binding signal [10] | binding signal [11] | binding signal [12] | binding signal [13] | binding signal [14] | binding signal [15] | binding signal [16] | binding signal [17]
GTGACC | 1.29 fold enrichment (6-mer frequency, TF over GST control) | 1.27 fold enrichment (6-mer frequency, TF over GST control) | 1.18 fold enrichment (6-mer frequency, TF over GST control) | 1.24 fold enrichment (6-mer frequency, TF over GST control) | 1.25 fold enrichment (6-mer frequency, TF over GST control) | 1.36 fold enrichment (6-mer frequency, TF over GST control) | 1.32 fold enrichment (6-mer frequency, TF over GST control) | 1.24 fold enrichment (6-mer frequency, TF over GST control) | 1.03 fold enrichment (6-mer frequency, TF over GST control) | 1.36 fold enrichment (6-mer frequency, TF over GST control) | 1.22 fold enrichment (6-mer frequency, TF over GST control) | 1.34 fold enrichment (6-mer frequency, TF over GST control) | 1.27 fold enrichment (6-mer frequency, TF over GST control) | 1.36 fold enrichment (6-mer frequency, TF over GST control) | 1.12 fold enrichment (6-mer frequency, TF over GST control) | 1.3 fold enrichment (6-mer frequency, TF over GST control) | 1.24 fold enrichment (6-mer frequency, TF over GST control)
TCGCCG | 1.14 fold enrichment (6-mer frequency, TF over GST control) | 1.24 fold enrichment (6-mer frequency, TF over GST control) | 1.27 fold enrichment (6-mer frequency, TF over GST control) | 1.24 fold enrichment (6-mer frequency, TF over GST control) | 1.23 fold enrichment (6-mer frequency, TF over GST control) | 1.34 fold enrichment (6-mer frequency, TF over GST control) | 1.14 fold enrichment (6-mer frequency, TF over GST control) | 1.16 fold enrichment (6-mer frequency, TF over GST control) | 1.16 fold enrichment (6-mer frequency, TF over GST control) | 1.26 fold enrichment (6-mer frequency, TF over GST control) | 1.03 fold enrichment (6-mer frequency, TF over GST control) | 1.09 fold enrichment (6-mer frequency, TF over GST control) | 1.21 fold enrichment (6-mer frequency, TF over GST control) | 1.3 fold enrichment (6-mer frequency, TF over GST control) | 1.2 fold enrichment (6-mer frequency, TF over GST control) | 1.21 fold enrichment (6-mer frequency, TF over GST control) | 1.37 fold enrichment (6-mer frequency, TF over GST control)
